Results reported in PubChem BioAssay AID720597 (Broad Institute, 2013).
Results with a measured potency or affinity are listed apart. The source made the active and inactive calls.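 How the source made its calls: active means fitted half-maximal dose no more than twice the top valid tested dose, for compounds that lower signal; inconclusive means fit invalid, or curve flat with activity between -70 and -30; inactive means potency past limit, curve flat within ±30, or signal increasing.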

target: NAD-dependent protein deacylase sirtuin-5, mitochondrial (Homo sapiens) (UniProt Q9NXA8); test: SIRT5 deacylase inhibitors, dose response, biochemical, fluorescence imaging, cherry-pick, set 6 (AID 720597); conditions: Purified SirT5, succinyl-peptide-AMC/trypsin fluorescence; series mostly up to 15 µM;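 further: lower AMC signal can also come from blocking the trypsin step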
Sequence (Q9NXA8 whole entry, looked up): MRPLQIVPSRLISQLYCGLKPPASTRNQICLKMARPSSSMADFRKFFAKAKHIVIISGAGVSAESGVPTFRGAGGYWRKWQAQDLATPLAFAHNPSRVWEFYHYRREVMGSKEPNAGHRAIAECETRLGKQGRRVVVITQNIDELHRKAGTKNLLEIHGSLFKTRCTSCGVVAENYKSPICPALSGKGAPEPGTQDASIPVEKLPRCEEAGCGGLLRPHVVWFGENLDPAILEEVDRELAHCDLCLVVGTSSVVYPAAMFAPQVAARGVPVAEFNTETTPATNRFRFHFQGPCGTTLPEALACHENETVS

outcome, inactive:
CN(C)C(=O)c1cccc(-c2ccc([C@H]3[C@@H](CO)N4CCCCN(S(C)(=O)=O)C[C@@H]34)cc2)c1
O=C(NCC[C@@H]1CC[C@H](NC(=O)C2CC2)[C@H](CO)O1)c1cc(Cl)cc(Cl)c1
COc1ccc(C#Cc2ccc3c(c2)[C@]2(C(=O)N3)[C@H](C(=O)N3CCN(c4ncccn4)CC3)[C@H]3C(=O)O[C@H](c4ccccc4)[C@H](c4ccccc4)N3[C@@H]2c2ccc(OCCO)cc2)cc1
COc1ccccc1-c1ccc2c(c1)O[C@@H](CN(C)S(=O)(=O)c1ccccc1)[C@H](C)CN([C@H](C)CO)S2(=O)=O
C[C@@H]1CN([C@@H](C)CO)S(=O)(=O)c2ccc(/C=C/c3ccccc3)cc2O[C@H]1CN(C)C(=O)c1ccc2c(c1)OCO2
COc1cccc(S(=O)(=O)N(C)C[C@@H]2Oc3cc(C4=CCCCC4)ccc3S(=O)(=O)N([C@@H](C)CO)C[C@H]2C)c1
C[C@H](CO)N1C[C@H](C)[C@H](CN(C)Cc2ccc(Oc3ccccc3)cc2)Oc2ccc(NC(=O)Cc3ccccc3)cc2C1=O
O=C(C[C@H]1CC[C@H]2[C@@H](COC[C@@H](O)CN2S(=O)(=O)c2ccccc2)O1)Nc1ccc(-c2ccccc2)cc1
Cc1ccc(S(=O)(=O)Nc2ccc3c(c2)C(=O)N([C@H](C)CO)C[C@@H](C)[C@H](CN(C)C(=O)Nc2ccc(F)cc2)OCCCC[C@H](C)O3)cc1
C[C@H]1CN([C@@H](C)CO)C(=O)c2cc(C#CCN(C)C)cnc2O[C@H]1CN(C)S(=O)(=O)c1ccccc1
COc1ccc(S(=O)(=O)N(C)C[C@@H]2OCCCC[C@H](C)Oc3ccc(NS(=O)(=O)c4ccc(F)cc4)cc3C(=O)N([C@@H](C)CO)C[C@@H]2C)cc1
